Reference: PubChem BioAssay (NCATS)
A number with no mark means an inactive call. Inconclusive results are not listed. A call without a number means that no potency is given here. Activity calls are given as the source filed them. Calls come from the whole dose curve; as a rule, active = well fitted curve in the direction sought with a large enough effect; inconclusive = small, poorly fitted or top-dose-only effect, or another doubt; inactive = no such curve, though single readings can be large; an effect the other way counts as inactive or inconclusive. Where a SMILES comes first, the peptide text is derived from it. [ ]: non-standard residue; d: D form. 2Abz = Nc1ccccc1C(=O)O

Key:
[1] = target: Glutathione peroxidase 1 (Homo sapiens) (UniProt P07203); test: Primary qHTS Assay for Inhibitors of Recombinant Selenoprotein Glutathione Peroxidase 1 (GPX1) (AID 1845191); note: nearly all actives have a fitted effect of over 65% in size
How it was run: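 GR-coupled readout: NADPH consumption tracked by fluorescence, ex 340/em 450 nm, at t=0 and after 15 min at RT. Final mix 10 nM GPX1, 1 mM GSH, 0.5 mM CHP, 0.5 mM NADPH, 100 nM GR, 0.01% BSA, following 30 min enzyme–compound preincubation.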

[2] = target: Phospholipid hydroperoxide glutathione peroxidase GPX4 (Homo sapiens) (UniProt P36969); test: Primary qHTS Assay for Inhibitors of Recombinant Selenoprotein Glutathione Peroxidase 4 (GPX4) (AID 1845192); note: nearly all actives have a fitted effect of over 65% in size; for activity change, negative = inhibition: series mostly up to about 50 µM
How it was run: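 Steps: GPX4 plus compound, 30 min RT; add GR/GSH/NADPH master mix; start with cumene hydroperoxide; read 340/450 nm fluorescence at 0 and 15 min. Finals were 200 nM GPX4, 1 mM GSH, 0.5 mM CHP, 0.5 mM NADPH, 100 nM GR.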

[3] = target: Luciferin 4-monooxygenase (Photinus pyralis) (UniProt P08659); test: Primary firefly luciferase (FLuc) qHTS assay for identification of artifact compounds. (AID 1845220); note: nearly all actives have a fitted effect of over 60% in size; for activity change, negative = inhibition: series mostly up to about 54 µM
How it was run: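 D-luciferin and ATP (10 uM each, final) in Tris acetate buffer pH 7.6 were incubated with compounds for 15 min at room temperature. The reaction was started with 10 nM Photinus pyralis luciferase and luminescence read after 5 min. Percent inhibition was fitted to a 4-parameter Hill equation.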

[4] = Primary fluorescence-based thiol-reactive (MSTI) qHTS assay for identification of artifact compounds. (AID 1845221); note: nearly all actives have a fitted effect of over 65% in size; note: potency is the fitted concentration of half-maximal effect;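 for activity change, negative = thiol reactive: series mostly up to about 54 µM; thiol-reactive compounds lower the probe fluorescence signal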
How it was run: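 In PBS pH 7.4 with 2% DMSO, each compound met 4 uM MSTI for one hour at ambient temperature, shielded from light, before fluorescence detection.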

[5] = system: Nanoluciferase (engineered Oplophorus gracilirostris luciferase); test: Primary Nanoluciferase (NLuc) qHTS assay for identification of artifact compounds. (AID 1845222); note: series mostly up to about 54 µM
How it was run: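 Diluted conditioned medium from NLuc-expressing S16 cells treated with compounds for 15 min at room temperature, then Nano-Glo substrate added; luminescence read after 5 min. Percent inhibition versus no-enzyme and DMSO controls fitted to 4-parameter Hill equation.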

[6] = Primary redox qHTS assay for identification of artifact compounds. (AID 1845223)
How it was run: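 Redox-cycling detection via DTT (250 uM final) oxidation coupled to Amplex Red (25 uM)/HRP (250 mU/mL) in HBSS. 15 min preincubation plus 30 min after DTT, room temperature. Ex/Em 525/598 nm; 4-parameter Hill fit against DMSO and 10 uM DA3003.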

Chain of Glutathione peroxidase 1 (Homo sapiens) (P07203 whole entry, looked up): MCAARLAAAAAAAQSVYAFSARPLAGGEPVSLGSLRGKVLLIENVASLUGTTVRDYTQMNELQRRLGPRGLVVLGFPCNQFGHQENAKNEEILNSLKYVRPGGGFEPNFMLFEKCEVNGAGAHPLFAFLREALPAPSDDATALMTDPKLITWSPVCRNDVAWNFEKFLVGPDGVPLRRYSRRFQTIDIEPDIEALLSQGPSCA
Chain of Phospholipid hydroperoxide glutathione peroxidase GPX4 (Homo sapiens) (P36969 whole entry, looked up): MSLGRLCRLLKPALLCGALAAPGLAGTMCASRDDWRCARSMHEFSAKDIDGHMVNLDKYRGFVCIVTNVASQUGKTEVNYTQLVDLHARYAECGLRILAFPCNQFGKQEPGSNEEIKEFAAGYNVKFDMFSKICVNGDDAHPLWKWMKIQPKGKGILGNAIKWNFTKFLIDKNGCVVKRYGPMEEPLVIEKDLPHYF

| Structure (SMILES) | Potency [1] | Potency [2] | Potency [3] | Potency [4] | Potency [5] | Potency [6] | activity change, negative = inhibition [3] | activity change, negative = thiol reactive [4] | activity, negative = inhibition [5] | redox activity (% of DA3003) [6] |
| --- | --- | --- | --- | --- | --- | --- | --- | --- | --- | --- |
| COc1cc(/C=C/C(=O)OC(C)(C)C(OC2OC(CO)C(O)C(O)C2O)C(=O)OCc2ccc(OC3OC(CO)C(O)C(O)C3O)cc2)ccc1O (centres undefined) | inactive | inactive | inactive | inactive | inactive | inactive |  |  |  |  |
| C[C@@H]1O[C@@H](O[C@H]2[C@H](O[C@H]3[C@H](O[C@H]4CC[C@@]5(C=O)C(CC[C@]6(C)C5CC=C5C7CC(C)(C)C[C@@H](O)[C@]7(C)CC[C@]56C)C4(C)C)O[C@H](C(=O)O)[C@@H](O)[C@@H]3O)OC[C@@H](O)[C@@H]2O)[C@H](O)[C@H](O)[C@H]1O (some centres undefined) | inactive | inactive |  |  |  |  | 0.64% [at 11.6 µM] | 114% [at 11.5 µM] | 3.37% [at 11.6 µM] | 8.98% [at 11.5 µM] |
| CC1(C(=O)O)CCCC2(C)C1CCC13CC(CCC21)C1(CO)OC31 (centres undefined) | inactive | inactive | inactive | inactive | inactive | inactive |  |  |  |  |
| CCOC(=O)c1ccnc(CNCC(=O)N(CC)CCN(C)C)c1 | inactive | inactive | inactive | inactive | inactive | inactive |  |  |  |  |
| COc1c2c(c(C)c3c1C(=O)OC3)OC1(C)CC(O)C3(O)C(C)(C)OC(=O)CCC3(C)C1C2 (centres undefined) | inactive | inactive | inactive | inactive | inactive | inactive |  |  |  |  |
| C[C@]12CCC[C@](C)(C(=O)O)C1CCC13C=C(CO)C(CCC12)C3 (some centres undefined) | inactive | inactive | inactive | inactive | inactive | inactive |  |  |  |  |
| N#Cc1ccnc(N2C(=O)CC[C@H]2C(=O)N(c2cncc(F)c2)[C@H](C(=O)NC2CC(F)(F)C2)c2ccccc2Cl)c1 | inactive | inactive | inactive | inactive | inactive | inactive |  |  |  |  |
| CCC(C)C1NC(=O)C2CCCN2C(=O)C(C(C)C)NC(=O)c2ccccc2NC(=O)C(Cc2ccc(O)cc2)NC(=O)C(C)NC(=O)C(C(C)O)NC1=O (centres undefined) (cyclo([2Abz]VPITAY); configuration not given here) | inactive | inactive | inactive | inactive | inactive | inactive |  |  |  |  |
| O=C(NCc1ccc(OC(F)(F)F)cc1)C1c2ccccc2C(=O)N1C1CCOCC1 (centres undefined) | inactive | inactive | inactive | inactive | inactive | inactive |  |  |  |  |
| COc1cc(C(C)=O)ccc1O[C@@H]1O[C@H](CO[C@@H]2O[C@@H](C)[C@H](O)[C@@H](O)[C@H]2O)[C@@H](O)[C@H](O)[C@H]1O | inactive | inactive | inactive | inactive | inactive | inactive |  |  |  |  |
| O=C(O[C@@H]1O[C@H](CO)[C@@H](O)[C@H](O)[C@H]1O)c1c(O)cc(O)cc1/C=C/c1ccccc1 | inactive | inactive | inactive | 7.33 µM (active) | inactive | inactive |  |  |  |  |
| C=CC1(C)C=C2C(O)CC3C(C)(C(=O)O)CCCC3(C)C2CC1 (centres undefined) | inactive | inactive | inactive | inactive | inactive | inactive |  |  |  |  |
| CC(C)=CCCC1(C)Oc2cc3c(c4c2C2C(O4)C(C)(O)CCC21)CN(C(CCC(=O)O)C(=O)O)C3=O (centres undefined) | inactive | inactive | inactive | inactive | inactive | inactive |  |  |  |  |
| COC12CC3C(C(C)C1=CC(=O)O2)C(O)C(OC(C)=O)C1C(C)(C)C(OC(C)=O)CCC31C (centres undefined) | inactive | inactive | inactive | inactive | inactive | inactive |  |  |  |  |
| COC(=O)C[C@@H]1C(C(=O)O)=CO[C@@H](O[C@@H]2O[C@H](CO)[C@@H](O)[C@H](O)[C@H]2O)/C1=C\COC(=O)/C=C\c1ccccc1 | inactive | inactive | inactive | inactive | inactive | inactive |  |  |  |  |
| COC(=O)c1ccc(O[C@@H]2O[C@H](CO)[C@@H](O)[C@H](O)[C@H]2O)c(OC)c1 | inactive | inactive | inactive | 16.5 µM (active) | inactive | inactive |  |  |  |  |
| O=C(OCC12OC1C=CC(OC(=O)c1ccccc1)C2O)c1ccccc1 (centres undefined) | inactive | inactive | inactive | inactive | inactive | inactive |  |  |  |  |
| C=C(C(=O)O)C1CCC(C)C2CCC(=O)OC2(C)C1 (centres undefined) | inactive | inactive | inactive | 11.9 µM (active) | inactive | inactive |  |  |  |  |
| CC(C#N)C(C)O[C@@H]1O[C@H](CO)[C@@H](O)[C@H](O)[C@H]1O (some centres undefined) | inactive | inactive | inactive | 26.7 µM (active) | inactive | inactive |  |  |  |  |
